Several values for one entry are separate records, joined by “and”; a condition that tells them apart may be missing. Equal entries are not always repeated. About 2,300 (0.62%) of roughly 370,000 compounds were called active.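 Rule for the calls: active = inhibition above a per-campaign cutoff equal to the mean of compounds falling between control-based bounds plus 3 SD (cut at about 20% in these data); inactive = the rest.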 Many of the other results were omitted from the sample, so actives are more common in it than they were. Some compounds were tested as several samples or in several runs, with calls that do not always agree.
These compounds were tested against Disintegrin and metalloproteinase domain-containing protein 10 (Homo sapiens) (UniProt O14672) (assay: blockers of ADAM10 peptide cleavage – biochemical, QFRET, HTS, primary screen (AID 720582;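 note: 0% = DMSO wells while the 100% control is not disclosed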)). Details: recombinant ADAM10, EDANS/DABCYL FRET peptide cleavage, 3 h; at 7 µM; stronger effect = higher value.
Disintegrin and metalloproteinase domain-containing protein 10 (Homo sapiens), sequence (O14672 214-748 limits assumed): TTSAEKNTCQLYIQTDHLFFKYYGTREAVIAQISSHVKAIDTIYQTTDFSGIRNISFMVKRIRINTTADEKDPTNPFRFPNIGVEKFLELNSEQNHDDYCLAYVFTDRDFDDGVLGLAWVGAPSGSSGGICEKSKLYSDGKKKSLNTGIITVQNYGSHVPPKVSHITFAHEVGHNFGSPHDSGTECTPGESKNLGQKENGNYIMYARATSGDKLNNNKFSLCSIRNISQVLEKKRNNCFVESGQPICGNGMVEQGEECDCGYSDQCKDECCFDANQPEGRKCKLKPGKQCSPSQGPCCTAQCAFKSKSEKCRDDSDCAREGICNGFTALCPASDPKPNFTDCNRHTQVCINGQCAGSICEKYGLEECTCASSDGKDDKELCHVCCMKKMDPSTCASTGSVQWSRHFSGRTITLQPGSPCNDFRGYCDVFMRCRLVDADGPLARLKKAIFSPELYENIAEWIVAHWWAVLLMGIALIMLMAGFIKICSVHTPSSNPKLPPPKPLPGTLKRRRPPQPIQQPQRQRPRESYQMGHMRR

inhibition, inactive:
CC(C)CNc1cccc2c1S(=O)(=O)N(Cc1cn(Cc3ccc(Cl)cc3)nn1)Cc1ccccc1O2 -29.6%
Cc1ccc(-c2nnc(SCC(=O)Nc3ccc(Oc4ccccc4)cc3)n2Cc2ccco2)cc1 17.8%
COc1ccc(C(=O)COC(=O)c2c(C)noc2C)cc1Cl 3.87%
CCCCOCCCNC(=O)C[C@H]1C[C@@]2(C(=O)OC)C(=C[C@H](COCc3ccccc3)O[C@@H]2C)N(Cc2cccc3ccccc23)C1=O 11.9%
COc1cccc(CNC(C)C(=O)Nc2ccc(S(=O)(=O)N3CCCC3)cc2)c1 (configuration not stated) -0.95%
CC12C(=O)N(c3ccccc3)C(=O)C1C(c1ccccc1)N1CCCN12 (configuration not stated) -2%
COCC(=O)N[C@@H]1C[C@@H]2O[C@@H](CO)CC[C@@H]2O[C@@H]1CCc1ccc(-c2ccccc2)cc1 4.87%
CCOc1ccc(Br)cc1S(=O)(=O)Nc1ccc(S(=O)(=O)Nc2cc(C)on2)cc1 -5.64%
O=S1(=O)c2c(NCc3ccco3)cccc2Oc2ccccc2CN1Cc1cn(Cc2cccc(C(F)(F)F)c2)nn1 -9.48%
O=C(NNC(=O)c1cccc(S(=O)(=O)Nc2ccc(Cl)cc2)c1)c1ccc(=O)[nH]c1 2.04%
O=C(CNCc1ccc(F)cc1)Nc1ccccc1-c1ccccc1 4.85%
CC(=O)N1CCCN(C2=Nc3ccccc3Sc3ccccc32)CC1 1.32%
CCC(CO)Nc1cccc2c1S(=O)(=O)N(Cc1cn(Cc3ccccc3C(F)(F)F)nn1)Cc1ccccc1O2 (configuration not stated) -15.3%
O=C(CSc1nc2ccccc2s1)N=Nc1c(O)[nH]c2ccccc12 7.8%
CCOC(=O)N1CCN(C(=O)C[C@@H]2C(=O)N(CCc3ccc(Cl)cc3)C3=CCCC[C@]32C(=O)OCC)CC1 1.06%
COc1ccc(C(=O)OCCN2CCN(C3CN(Cc4cn(Cc5ccccc5F)nn4)S(=O)(=O)C3)CC2)cc1OC (configuration not stated) -2.27%
O=C(N[C@@H](Cc1c[nH]c2ccccc12)C(=O)O)OCC1c2ccccc2-c2ccccc21 -1.67%
CN1C(=O)C(CC(=O)Nc2ccccc2)S/C1=N/c1nccs1 (configuration not stated) 8.04%
Cc1ccc(-n2c(SCC(=O)Nc3cccc4ccccc34)nnc2-c2ccco2)cc1 9.63%
CC(C)(C)OC(=O)NCCCCCNC(=O)c1[nH]cnc1C(=O)Nc1nccs1 -0.11%
CCOC(=O)c1ccc(NC(=O)c2nc[nH]c2C(=O)N[C@@H](CCCCNC(=O)OC(C)(C)C)C(=O)OC(C)(C)C)cc1 -1.17%
CCOc1ccccc1NC(=O)c1cc(S(=O)(=O)N2CCC3(CC2)OCCO3)ccc1F -1.65%
CSc1ccc(C#N)cc1NC(=O)c1ccc(Cl)cc1 7.58%
COC(=O)[C@H](C(C)C)N1CCc2nnn(Cc3ccc(C)cc3)c2-c2ccccc2S1(=O)=O 5.83%
COc1ccc(/C=C/C(=O)OCC(=O)N2CCN(S(=O)(=O)c3ccc(C)cc3C)CC2)cc1OC -21.9%
Cc1cc(C)cc(NC(=O)CSc2ccccc2)c1 7.73%
COC(=O)CN1C(C)=Nc2ccc(Br)cc2C1c1ccccc1 (configuration not stated) -0.34%
Cc1cccc(OCCNC(=S)NC(=O)c2cccnc2)c1 2.33%
COc1cc(NS(=O)(=O)c2ccc(NC(=S)NC(=O)c3ccccc3)cc2)nc(OC)n1 6.57%
C=CCN(Cc1ccc2c(c1)OCO2)C(C#CC1CC1)C(C)(C)C (configuration not stated) -9.94%
CCOC(=O)[C@]12CCCC3=C1N(CCC3)C(=O)[C@@H](CC(=O)NCC13CC4CC(CC(C4)C1)C3)C2 3.03%
Cc1ccc(-n2c(SCC(=O)Nc3ccc(S(=O)(=O)Nc4nccs4)cc3)nnc2-c2ccncc2)cc1 -1.24%
COc1ccc(NC(=S)NCC2CCN(c3ccc(OC)cc3)C2)cc1 (configuration not stated) 7.62%
Cc1ccc(S(=O)(=O)N2C[C@]3(O)C[C@@H]4C(=O)N(c5ccccc5)C(=O)[C@@H]4C[C@]3(OC(=O)NC3CC3)C2)cc1 -2.91%
Oc1ccc(/C=C/c2c(F)cccc2F)c2cccnc12 5.02%
CCOC(=O)[C@]12CCCC3=C1N(CCC3)C(=O)[C@@H](CC(=O)NCc1cccs1)C2 -1.3%
O=C1CC(c2ccc3c(c2)OCO3)N=C2N(CC3CC3)C/C(=C/c3ccccc3)N12 (configuration not stated) -2.63%
C=CCN(C)CC#Cc1ccccc1 -2.28%
CC(CCN1CCC(C(O)(c2ccccc2)c2ccccc2)CC1)Oc1ccc(Cl)cc1 (configuration not stated) 6%
CC(=O)Nc1ccc(NC(=O)CSCc2cnn(-c3ccccc3)c2-n2cccc2)cc1 -1.8%
O=S1(=O)c2c(cccc2N2CCSCC2)Oc2ccccc2CN1Cc1cn(Cc2ccc(F)cc2)nn1 -1.57%
C=C(C)C1CC23C(=O)C4(C(=O)c5ccccc5)C[C@@]5(C)CCC(CC2C1(C)C)(C4=O)C35OC (some centres not stated) -9.26%

inhibition, 23.9% (active) and 6.83% (inactive):
CCOc1ccc(N2C(=O)CC(N(CCc3ccc(OC)c(OC)c3)C(=S)Nc3ccccc3)C2=O)cc1 (configuration not stated)

inhibition, active:
CC(C)(C)N1C(=O)[C@H]2[C@@H](c3ccc(Br)cc3)N3C(=O)N(c4cccc(Cl)c4)C(=O)[C@@]3(C)[C@H]2C1=O 33.8%
c1ccc2c(CCN3CCNC[C@H]3Cc3cccc4ccccc34)cccc2c1 79%
O=C1[C@H]2[C@@H](c3ccc(F)cc3)N3C(=O)N(c4ccc(C(F)(F)F)cc4)C(=O)[C@@]3(Cc3ccccc3)[C@H]2C(=O)N1C1CCCCC1 22.2%
Cn1nc(C(F)(F)F)c(C(=O)Nc2cccc(C(F)(F)F)c2)c1SCc1ccc(Cl)cc1 43.5%
N#Cc1nc(COc2ccc(-c3ccccc3)cc2)oc1NCc1cccnc1 23.1%
CC1(Cc2cccc(C#N)c2)C(=O)Nc2ccc(-c3cccc(C(F)(F)F)c3)cc21 (configuration not stated) 33.6%
C=CCC[C@@H](Cc1ccc(F)cc1)C(=O)OC[C@H](Cc1c[nH]c2ccccc12)NC(=O)[C@@H](CC=C)CC(=O)N(CCO)Cc1ccccc1 41.8%
O=C(CSC1=NCCS1)Nc1nc(-c2ccccc2)cs1 20.3%
COc1ccc(Cl)cc1NC(=O)CN(C)C(=O)CCCc1c[nH]c2ccccc12 56.1%

Reference: PubChem BioAssay AID720582 (The Scripps Research Institute Molecular Screening Center, 2013)
